# In the library only some 2.2% were active in any assay of this set; here they are far more common.
# GALK inh: qHTS Assay for Inhibitors of Human Galactokinase (GALK); Purified GALK, Kinase-Glo residual ATP luminescence; P51570; hit rate 0.007% among 270,000; Potency, µM (titrated, usually from 57.5 µM), usual class: inhibitors
#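 Quantitative HTS: GALK 5 nM, ATP 35 uM, galactose 100 uM, 1 h room temperature, then luciferase-based ATP detection.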
# PI4K2A block: qHTS for small molecular inhibitors of PI4K2A | purified PI4K2A, ADP-Glo luminescence, 1 h; hits give low values | activity change, negative = inhibition, % at 76.9 µM | hit rate 0.13% among 420,000; in the data active = activity change below about -50%; inconclusive = mostly about -30% to -49%
# Target sequence (Q9BTU6 whole entry, looked up): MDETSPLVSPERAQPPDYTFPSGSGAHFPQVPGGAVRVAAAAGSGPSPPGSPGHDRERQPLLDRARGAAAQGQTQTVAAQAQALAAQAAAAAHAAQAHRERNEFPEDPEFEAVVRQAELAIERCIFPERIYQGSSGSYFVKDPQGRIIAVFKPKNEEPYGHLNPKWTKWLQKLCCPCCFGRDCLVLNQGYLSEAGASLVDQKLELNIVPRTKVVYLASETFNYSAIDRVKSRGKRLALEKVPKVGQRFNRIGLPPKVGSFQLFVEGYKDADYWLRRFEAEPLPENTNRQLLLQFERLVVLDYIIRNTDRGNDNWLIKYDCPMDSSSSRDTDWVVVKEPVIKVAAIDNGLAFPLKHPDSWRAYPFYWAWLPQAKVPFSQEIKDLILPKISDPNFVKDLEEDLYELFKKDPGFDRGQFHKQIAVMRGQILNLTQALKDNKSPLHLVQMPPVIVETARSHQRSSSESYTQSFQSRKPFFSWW
#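 Compounds are screened against recombinant PI4K2A using PI as substrate and ATP, the latter dispensed at 300 microM. Reactions run one hour at ambient temperature before ADP-Glo detection; full inhibition defined by wells lacking enzyme.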
# A549 viability: Nrf2 qHTS screen for inhibitors: counterscreen for cytotoxicity | Potency, µM (doses to about 46 µM), actives largely listed as inhibitors | A549 ARE-Fluc cells, CellTiter-Fluor viability, 18-24 h | hit rate 0.16% among 390,000 | AID 504648, 2011
#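 A549 ARE-Fluc cells in 5% FBS OPTI-MEM, 5000 cells/well, rested 2 h then exposed to compounds in concentration-response for 18-24 h at 37 °C. Viability by CellTiter-Fluor fluorescence (Ex 405/Em 525) after 30 min; luciferase luminescence (BugLite, 15 min, RT) read afterwards.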
# miR-21 reporter: qHTS Assay for Modulators of miRNAs and/orActivators of miR-21; HeLa miR-21 FLuc reporter, luciferase, 48 h; Potency, µM (doses to about 38.3 µM), actives largely listed as activators; 340,000 tested, under 10 active;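 note: miR-21 action dims this reporter so a rising signal means less miR-21 action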
#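 Using DMEM plus 10% FBS, HeLa miR-21-FLuc cells are incubated with test compounds (final up to about 40uM) for 48 hours; firefly luciferase signal is then imaged following reagent-mediated lysis.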
# Nrf2 activator: qHTS of Nrf2 Activators; Potency, µM (doses to about 46.1 µM), usual class: activators; AID 624171, 2012; AREc32 ARE-luciferase reporter (MCF7-derived line), luminescence, 24 h; hit rate 0.31% among 410,000; note: nearly all actives have a fitted effect of over 65% in size
#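 Luciferase luminescence (Steady-Glo, 30 min at room temperature) served as the read-out of ARE activation in AREc32 cells treated with compounds for 24 hr at 37 deg C.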
# Nrf2 inh: Nrf2 qHTS screen for inhibitors | A549 ARE-Fluc reporter, luciferase luminescence, 18-24 h | Potency, µM (series often up to 46 µM), usual class: inhibitors | hit rate 2.1% among 360,000 | AID 504444, 2011; note: nearly all actives have a fitted effect of over 60% in size
#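 In this cell-based qHTS, ARE-driven firefly luciferase in A549 cells reports Nrf2 activity; the luminescent signal after BugLite lysis is the measured value, with a prior CellTiter-Fluor read for cell health.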
# Hits are given with their value; – = inactive; ? = inconclusive; · = no result shown; [ ] = another dose, or the depositor's remark. Unless noted, calls come from the whole dose curve; as a rule, active = well fitted curve in the direction sought with a large enough effect; inconclusive = small, poorly fitted or top-dose-only effect, or another doubt; inactive = no such curve, though single readings can be large; an effect the other way counts as inactive or inconclusive.
SMILES,GALK inh,PI4K2A block,A549 viability,miR-21 reporter,Nrf2 activator,Nrf2 inh
COc1ccc(CCNS(=O)(=O)c2cc3c4c(c2)C(C)C(=O)N4CCC3)cc1OC (stereo unspecified),–,–,?,–,–,?
CCOC(=O)/C(=C\c1ccc(Cl)cc1)c1nc2sc(C)c(C)c2c(=O)[nH]1,–,–,?,–,?,18µM
COc1cc(O)oc1C=Nc1ccc(Cl)cc1,–,–,–,–,–,–
C#CCn1c(=NC(=O)c2ccc(S(=O)(=O)N3CCc4ccccc4C3)cc2)sc2cc(S(N)(=O)=O)ccc21,–,–,5.2µM,–,–,3.3µM
O=C(COC(=O)c1c2c(nc3ccccc13)/C(=C\c1ccco1)CC2)NC1CCCC1,·,?,?,·,–,?
CCOC(=O)CSc1nc2sc(C)c(C)c2c(=O)[nH]1,–,–,–,–,–,?
Cc1nn(-c2ccc(Cl)cc2)c(=O)c2ccccc12,–,–,–,–,–,?
CC(=O)c1c(C)[nH]c(C(=O)OCC(=O)Nc2cc(Cl)ccc2[N+](=O)[O-])c1C,–,–,–,–,–,?
CC(=O)N1CCN(S(=O)(=O)c2cccc(C(=O)OCc3ccc(C(C)(C)C)cc3)c2)CC1,·,–,–,·,–,23.1µM
COc1cc(C=C2CN(C)C(=O)C2=O)ccc1O,·,–,·,·,–,·
CCOc1ccc(CCNC(=O)C2CCCCC2)cc1OCC,·,–,·,·,·,·
CCCCOCCCNC(=O)C[C@@H]1C(=O)N2CCCC3=C2[C@@]1(C(=O)OC)CCCC3,·,–,·,·,·,·
COc1cnc(-c2ccccn2)nc1NC(C)C,–,–,?,–,–,15µM
N#Cc1ccc(CSc2nc3sc4c(c3c(=O)n2-c2ccc(Br)cc2)CCCC4)cc1,·,–,·,·,·,·
O=C(CC(=O)c1ccncc1)c1ccccc1,·,–,–,·,?,–
O=c1c2ccc(F)cc2nc2sc(Nc3ccc4c(c3)CCC4)nn12,·,–,·,·,·,·
C=CCN1[C@@H](C)COc2cc(F)ccc2S1(=O)=O,·,–,·,·,·,·
CCc1cccc(CC)c1NC(=S)NCCc1c(C)[nH]c2ccc(C)cc12,·,–,–,–,–,16µM
CN1CCc2nc3ccccc3c(C(=O)OCC(=O)N(CCC#N)c3ccccc3)c2C1,–,–,–,–,–,–
Cc1cccc(C)c1NC(=O)c1cc(S(=O)(=O)N2CCc3ccccc32)cn1C,·,–,–,–,–,–
CCOc1cc(/C=C2\CN(C)C/C(=C\c3ccc(O)c(OCC)c3)C2=O)ccc1O,–,–,13µM,?,?,21µM
COc1ccc(-c2nc3ccccc3c(=O)n2Cc2ccc(CNC(=O)CO)cc2)cc1COc1ccc(NC(C)=O)cc1,·,·,–,·,·,?
O=C(Nc1ccc2nc(-c3ccco3)c(-c3ccco3)nc2c1)N1CCCCCC1,–,-51,–[1.84 µM],–,–,–
COc1cccc(C(=O)Nc2cc(Cl)c(O)c(Cl)c2)c1,–,–,–,–,3.98µM,–
C=CCN1C(=O)[C@H](CC(=O)NCc2cccs2)[C@@]2(C(=O)OCC)CCCC=C12,·,–,·,·,·,·
SMILES,GALK inh,PI4K2A block,A549 viability,miR-21 reporter,Nrf2 activator,Nrf2 inh
Cc1cc2c(NC3CCCCC3)ncnc2s1,–,–,–,–,–,12µM
COc1cc(O)oc1C=Nc1ccc(C(=O)O)cc1,–,-50.3,–,–,–,–
CC[C@@H](CO)NCCN[C@@H](CC)CO,·,–,·,·,·,·
Cc1ccc(C(=O)NC(=S)Nc2ccccc2N2CCCC2)cc1[N+](=O)[O-],–,–,–,–,–,–
COc1ccc(-n2cc(-c3ccc4c(c3)OCO4)n(CC(=O)Nc3cccc(C)c3C)c2=O)c(OC)c1,·,–,?,?,–,13µM
CC(C)(C)OC(=O)CNC(=O)c1[nH]cnc1C(=O)NCCCCCNC(=O)OC(C)(C)C,·,–,–,?,–,25.9µM
COc1ccc(NC(=S)NC(=O)c2ccccc2)cn1,–,–,–,–,–,?
CC[n+]1ccc(/C=C/c2ccc(N(C)C)cc2)c2ccccc21,–,?,9.2µM,?,–,3.7µM
CCCN1CCCc2cc(CN)ccc21,–,?,–[1.84 µM],–,–,9.2µM
CC[n+]1c(/C=C/c2ccc(N(C)C)cc2)ccc2ccccc21,·,?,21µM,–,–,8.2µM
CS(=O)(=O)N1C[C@]2(c3ccccc3)CC1Cc1ccccc12,·,–,·,·,·,·
Cc1sc2nc(C3CC3)nc(SCC(=O)N3CC(=O)Nc4ccccc43)c2c1C,–,–,–,–,–,7.3µM
CCOC(=O)C1=C(CN(C)Cc2ccccc2)NC(=O)NC1c1ccc(OC(C)C)cc1 (stereo unspecified),·,–,–,–,–,26µM
NC(=O)c1sc2nc3c(c(-c4ccco4)c2c1N)CCC3,–,–,–,–,–,5.8µM
CC(C)(C)c1ccc(C(=O)Nc2ccc(CN3CCS(=O)(=O)CC3)cc2)cc1,·,–,–,–,–,7.31µM
COc1cccc(N2C(=O)c3ccccc3C2=O)n1,·,·,–,·,·,–
CCC1CN(C(=O)N2CCC(C(=O)NCc3cc(OC)ccc3OC)CC2)c2ccccc2O1 (stereo unspecified),·,–,–,–,–,–

# Compound activity from PubChem.
